PubChem BioAssay AID1259399 (Fisher Drug Discovery Resource Center, 2018)
In all, about 160,000 compounds went through this assay and about 240 (0.15%) were called active. The entries come from a sample that favours actives as a whole. A number with no mark means an inactive call. Rule as the data show it: active = inhibition above about 40%; inactive = the rest.

Molecular target: Cyclic GMP-AMP synthase (Mus musculus) (UniProt Q8C6L5)
Test: cyclic GMP-AMP synthase inhibitors, mouse, primary biochemical chemiluminescence (AID 1259399);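 also: 0% = negative control wells and 100% = reference inhibitor with no enzyme activity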
Details: recombinant cGAS, Kinase-Glo ATP depletion luminescence; at 12.5 µM; active compounds read high

Sequence of Cyclic GMP-AMP synthase (Mus musculus) (Q8C6L5 whole entry, looked up): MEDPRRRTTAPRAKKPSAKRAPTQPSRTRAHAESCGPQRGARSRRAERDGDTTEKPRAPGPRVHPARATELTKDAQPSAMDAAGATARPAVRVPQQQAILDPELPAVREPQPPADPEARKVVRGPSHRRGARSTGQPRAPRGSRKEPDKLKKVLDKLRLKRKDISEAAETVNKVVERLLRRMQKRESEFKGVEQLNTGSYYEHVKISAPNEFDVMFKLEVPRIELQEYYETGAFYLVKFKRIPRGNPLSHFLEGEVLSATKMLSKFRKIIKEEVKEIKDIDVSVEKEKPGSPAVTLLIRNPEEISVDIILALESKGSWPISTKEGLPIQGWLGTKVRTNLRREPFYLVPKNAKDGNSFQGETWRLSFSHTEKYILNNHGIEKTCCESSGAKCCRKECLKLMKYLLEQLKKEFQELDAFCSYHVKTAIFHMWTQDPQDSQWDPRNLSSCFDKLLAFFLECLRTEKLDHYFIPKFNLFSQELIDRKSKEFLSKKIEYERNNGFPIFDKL

In order of falling inhibition:
1. O=c1cc(-c2ccc(F)cc2)ncn1Cc1cccc2ccccc12  5.38%
2. O=C(Cn1nnc(-c2ccccc2)n1)Nc1c(F)cccc1F  4.62%
3. O=C(NNc1nc2c(Cl)cccc2s1)c1cc(=O)c2ccccc2o1  4.02%
4. Cc1ccccc1OCC(=O)N(CCn1cccn1)c1nc2ccccc2s1  3%
5. CCOCCCN(CC(=O)N(Cc1ccccc1)Cc1sccc1C)C(=O)c1cccc(Br)c1  1.83%
6. C=CCn1c(SCC(=O)c2cc(C)n(CCOC)c2C)nc2scc(-c3ccccc3)c2c1=O  1.74%
7. O=C(Nc1ccc(-c2ccccc2)cc1)N[C@@H](Cc1ccccc1)C(=O)N1CCC(C(=O)N2CCOCC2)CC1  1.19%
8. Fc1ccc(CN2CCCn3cccc3C2c2ccoc2)cc1Cl (centres undefined)  0.16%
9. COc1ccc(C(=O)N(Cc2ccc(F)cc2)Cc2cc(NC(=O)c3ccco3)ccc2N(C)C)cc1  -0.342%
10. CCOC(=O)CN(C(=O)c1cc(C)oc1C)[C@H]1[C@H](OC)[C@@H]2O[C@H]1c1ccccc12  -0.832%
11. CCOC(=O)c1ccccc1NC(=O)CSc1nnc(C)c2cnn(-c3ccccc3OC)c12  -1.28%
12. COC[C@H](C)NC(=O)Cc1sc(C)nc1C  -2.6%
13. O=C1c2ccccc2C(=O)N1CN(C(=O)C(F)(F)F)c1ccc(I)cc1  -2.77%
14. CCc1nc2c(OCC(N)=O)cccn2c1N(C)C(=O)c1ccc(OC)cc1  -2.96%
15. CC(O)CNC(c1nc(-c2ccc(Br)cc2)no1)C(C)C (centres undefined)  -3.51%
16. COc1cccc(C(CN2CCN(C(=O)c3oc4ccccc4c3C)CC2)OCc2cccc(Cl)c2)c1 (centres undefined)  -3.76%
17. CC1=C(C(=O)OCC(C)C)C23C(=O)c4ccccc4C2(OC(=N)C3C#N)O1 (centres undefined)  -3.99%
18. O=C(CN1CCCC1Cn1cccn1)NCCc1ccc(F)cc1 (centres undefined)  -4.22%
19. Cc1ccc(N(CCCCN2C(=O)c3ccccc3C2=O)C(=O)/C=C/c2ccccc2Cl)cc1  -4.6%
20. COc1ccc(C)cc1S(=O)(=O)Nc1ccccc1C(=O)NCc1cccc(Cl)c1  -4.63%
21. CCOC(=O)C1=C(C)N=c2s/c(=C\c3ccc(Cl)c(Cl)c3)c(=O)n2C1c1cccs1 (centres undefined)  -4.71%
22. CCc1cc(N2CCN(c3ccccc3F)CC2)nc(SCc2cccc(C(=O)NCC3CCCO3)c2)n1 (centres undefined)  -4.77%
23. O=C1NC2(CCN(Cc3ccccc3[N+](=O)[O-])CC2)Nc2ccc(Br)cc21  -4.81%
24. COc1ccccc1C1=NOC(CN(Cc2ccccc2Cl)C(=O)C2CCC2)C1 (centres undefined)  -4.91%
25. O=C(COc1ccc(Cl)cc1)NCC1CCN(c2nc(Cc3ccc(F)cc3)ns2)CC1  -5.03%
26. O=C(Nc1nnc(C23CC4CC(CC(C4)C2)C3)s1)C12CC3CC(CC(C3)C1)C2  -5.12%
27. O=C1OC(c2ccc(Cl)cc2)=NC1=Cc1ccc(N2CCOCC2)s1  -5.28%
28. COc1ccccc1C(=O)N1CCC(n2c(=O)oc3ccc(Cl)cc32)CC1  -5.6%
29. S=C(NN=CC1CC=CCC1)NC1CCCCC1 (centres undefined)  -5.67%
30. Cc1ccc(C)c(NC(=O)Cn2nc3c(=O)n(-c4ccc(Br)cc4)ccn3c2=O)c1  -5.88%
31. O=C(c1ccccc1Br)N1CCc2nc(-c3ccccc3)nc(N3CCCCC3)c2C1  -6.08%
32. CCc1ccc(-c2nn(-c3ccccc3)cc2C=NO)cc1  -6.62%
33. CCOC(=O)c1cc(-c2ccc(N3CCN(C(=O)COCc4ccccc4)CC3)cc2)n(-c2ccccc2Cl)n1  -7.07%
34. CC(C)(C)c1cc2nc(-c3ccccc3F)cc(C(=O)NC3CC3)n2n1  -7.68%
35. Cc1ccc(S(=O)(=O)N(Cc2ccco2)Cc2nccn2Cc2ccc(C(F)(F)F)cc2)cc1  -8.05%
36. Cc1cc(C)n(-c2ccc(N3CCN(S(=O)(=O)c4ccc(C)c(C)c4)CC3)nn2)n1  -8.08%
37. NC(=O)c1cncc(-n2ccnc2-c2ccccc2)c1  -8.08%
38. c1ccc(Oc2cccc(-c3ccc4nnc(-c5ccc6nccnc6c5)n4c3)c2)cc1  -8.11%
39. CCCCn1c(SCc2nnc(C)o2)nc2sc(C)c(C)c2c1=O  -8.28%
40. CC(C)N(C(=O)CN1CCN(C(=O)c2cn(C)cc3c(=O)n(-c4ccccc4)nc2-3)CC1)C(C)C  -8.86%
41. COCCN1C(=O)C(c2c(C(C)C)[nH]n(-c3ccc(Cl)c(Cl)c3)c2=O)=C([n+]2ccccc2)C1=O  -8.94%
42. CC(C)(C)S(=O)(=O)c1ccc2nn(CC(=O)Nc3ccc(Cl)cc3)c(=O)n2n1  -9.01%
43. O=C(CCN1C(=O)COc2ccccc21)N1CCC2(CCCO2)CC1  -9.44%
44. COc1ccc(OC)c(CC(=O)NC2CC(C)(C)Cc3c2cnn3-c2cccc(F)c2)c1 (centres undefined)  -9.44%
45. COc1cccc(Cc2c(C)nc(C)nc2N2CCN(S(=O)(=O)c3ccc(NC(C)=O)cc3)CC2)c1  -9.89%
46. CCCN1CCN(S(=O)(=O)c2[nH]ncc2C(=O)OCC)CC1  -10.5%
47. COCCCn1c(CN2CCCC(C(=O)c3ccccc3)C2)cnc1S(C)(=O)=O (centres undefined)  -11%
48. Cc1ccc(C)c(Cn2ccnc2CN(CC(C)C)C(=O)c2cccc(F)c2)c1  -11.5%
49. Cc1cc2c(o1)CC(C)(C)CC2NS(=O)(=O)CCc1ccccc1 (centres undefined)  -12.8%
50. Cc1nnc(SCC(=O)Nc2cccc(Cl)c2)c2c1cnn2-c1ccc(F)cc1  -13.2%
51. CC1c2cccn2CCN1Cc1ccc(C#N)cc1F (centres undefined)  -13.4%
52. CC(C)Nc1cc(N2CC(c3ccccn3)C2)ncn1  -15.6%
53. CCOc1ccccc1NC(=O)CC(=O)N1[C@H](C)CCC[C@@H]1C  -17.8%
54. COc1ccc(/C=C/C(=O)N2CCC3(CC2)CC3C(=O)N2CCN(c3ccccn3)CC2)cc1OC (centres undefined)  -22.2%
